Pf Dd2 growth – blocks growth of Plasmodium falciparum Dd2 parasites; actives 2.3% (n = 94,000); P. falciparum Dd2 growth, SYBR Green, 72 h; hits give low values; activity change, % at 10 µM; in the data active = activity change below about -80%; inconclusive = no clear call, values can overlap the other calls
T cruzi growth-1 – T. cruzi proliferation inhibition | T. cruzi beta-gal in NIH3T3, GalScreen luminescence, 90 h | inhibition, % at 8.34 µM | actives 5.9% (n = 77,000);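 active = mean inhibition above about 93%, with at least 55% of replicates each passing it, limit read from the data, passing the limit was not always enough; inconclusive = only one of those two conditions holds; inactive = neither condition holds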
C diff HTS – blocks growth of Clostridium difficile; Clostridium difficile clinical isolate growth, OD600, 24 h; hits give low values; growth activity, negative = inhibition, % at 16 µg/mL (by protocol); actives 0.25% (n = 86,000); AID 1259249;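 active = mean growth activity at or below -80% and every replicate also at or below -80%; inconclusive = mean at or below -80% but some replicate above -80%; inactive = mean growth activity above -80%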;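 note: 0% = DMSO wells and -100% = levofloxacin 16 µg/mL wells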
T cruzi growth-2 – blocks T. cruzi growth in NIH3T3 host cells. T. cruzi beta-gal in NIH3T3, GalScreen luminescence, 90 h. actives 72% (n = 5,600). inhibition, % at 8.35 µM. shares compounds with T cruzi growth-1;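 active = mean replicate inhibition above about 95% and at least 55% of replicates individually reaching it, limit read from the data; inconclusive = only one of the two criteria is met; inactive = neither criterion is met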
T cruzi growth-3 – blocks T. cruzi growth in NIH3T3 host cells | AID 651740 | T. cruzi beta-gal in NIH3T3, GalScreen luminescence, 90 h | actives 21% (n = 5,600) | shares compounds with T cruzi growth-1 | inhibition, % at 2.09 µM;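 active = mean inhibition above about 95%, with at least 55% of replicates also reaching it, limit read from the data; inconclusive = meets just one of the two conditions; inactive = meets neither condition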;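 note: plate controls were neutral control median for no effect and positive control median for full effect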
NIH3T3 tox – kills mouse NIH/3T3 fibroblasts. actives 14% (n = 5,600). cytotoxicity (signal decrease), % at 8.35 µM. AID 651742. shares compounds with T cruzi growth-1. NIH/3T3 viability, CellTiter-Glo ATP luminescence, 90 h;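 active = mean signal decrease across replicates above about 35% based on untreated-well scatter, with enough replicates individually passing, limit read from the data; inconclusive = no rule stated though some were filed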;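 note: 0% = median of neutral control wells and 100% = median of positive control wells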
3T3 cytotox 2 – kills mouse NIH/3T3 fibroblasts; shares compounds with T cruzi growth-1; NIH/3T3 viability, CellTiter-Glo ATP luminescence, 90 h; inhibition, % at 24.9 µM; actives 56% (n = 5,600); AID 651744;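 active = mean loss of cell viability signal at or above a set limit, and enough replicates individually reaching it; inconclusive = meets only the mean limit or only the replicate share; inactive = meets neither condition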;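 note: 0% = median of neutral control wells and 100% = median of positive control wells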
* = called active by the depositor; u = inconclusive; x = not tested or not shown. Compounds with a hit are over-represented: about 6.7% of the library has one in this group of screens.

SMILES | Pf Dd2 growth | T cruzi growth-1 | C diff HTS | T cruzi growth-2 | T cruzi growth-3 | NIH3T3 tox | 3T3 cytotox 2
O=C(C1CCC1)N1CC2(C1)[C@@H](c1ccccc1)[C@@H](CO)N2CCC(F)(F)F | 2 | x | -1 | x | x | x | x
O=C(Nc1ccccc1)N[C@H]1CC[C@@H](CCn2cc(C3(O)CCCC3)nn2)O[C@H]1CO | 12 | 31 | -4 | x | x | x | x
O=C(NC[C@@H]1N[C@@H](CO)[C@H]1c1ccc(C2=CCCC2)cc1)c1ccccc1 | -7 | 40 | 6 | x | x | x | x
N#Cc1ccc(-c2ccc3c(c2)[C@H]2[C@H](CCN2C(=O)C2CC2)[C@H](CO)N3)cc1 | 12 | 93 | -9 | x | x | x | x
C[C@@H]1CN([C@@H](C)CO)C(=O)c2cc(N(C)C)ccc2O[C@@H]1CN(C)Cc1ccc(Cl)c(Cl)c1 | -13 | 75 | 12 | x | x | x | x
C[C@H]1CCCCO[C@@H](CN(C)Cc2ccc(C(F)(F)F)cc2)[C@@H](C)CN([C@@H](C)CO)C(=O)c2cc(NC(=O)NC3CCCCC3)ccc2O1 | -25 | 72 | 4 | x | x | x | x
COc1ccc(NC(=O)N2CCCCN3[C@H](CO)[C@@H](c4ccc(-c5ccccc5F)cc4)[C@H]3C2)cc1 | -29 | 48 | 8 | x | x | x | x
C[C@@H]1CN([C@@H](C)CO)C(=O)c2ccccc2-c2ccccc2CO[C@@H]1CN(C)C(=O)Nc1ccnc(N2CCOCC2)c1 | 14 | 106* | -7 | 107* | 88 | -1 | 28*
CN(C)CCCNC(=O)C[C@@H]1CC[C@H](NC(=O)Cc2cccnc2)[C@H](CO)O1 | 10 | 48 | x | x | x | x | x
C[C@@H]1CN([C@@H](C)CO)C(=O)c2cc(C#CCc3ccccc3)cnc2O[C@@H]1CN(C)Cc1cccnc1 | -53 | 101* | -7 | 79 | -10 | -10 | -9
C[C@@H]1CN([C@H](C)CO)C(=O)c2cc(C#Cc3ccccn3)cnc2O[C@H]1CN(C)Cc1ccncc1 | 9 | 107* | 0 | 104* | 39 | -14 | 2
O=C(NCC1CC1)[C@@H]1[C@@H](CO)[C@@H]2Cn3c(ccc(-c4cccc(F)c4)c3=O)[C@@H]2N1CC1CCCC1 | -28 | 71 | 16 | x | x | x | x
C[C@H](CO)N1C[C@H](C)[C@H](CN(C)C(=O)Nc2ccnc(N3CCOCC3)c2)OCc2ccccc2-c2c(n(C)c3ccccc23)C1=O | -56 | x | -14 | x | x | x | x
C[C@@H]1CN([C@H](C)CO)C(=O)c2cccc(NC(=O)C3CC3)c2O[C@H]1CN(C)C(=O)Nc1ccc(C(F)(F)F)cc1 | -6 | 66 | -2 | x | x | x | x
Cc1noc(C)c1NC(=O)Nc1ccc2c(c1)C(=O)N(C)[C@@H]1CC[C@H](CC(=O)N[C@H]3CCN(Cc4ccccc4)C3)O[C@H]1CO2 | 9 | 104* | 15 | u | 2 | 1 | -4
CCC(=O)N1[C@@H](CO)[C@@H](c2ccccc2)C12CN(C(=O)Nc1ccccc1F)C2 | -37 | x | 1 | x | x | x | x
CC(C)CC#Cc1cnc2c(c1)C(=O)N([C@@H](C)CO)C[C@H](C)[C@@H](CN(C)Cc1cccc(F)c1)O2 | -9 | 102* | 3 | 108* | 83 | 17 | 105*
COc1ccc(NC(=O)N(C)C[C@H]2OCCCC[C@H](C)Oc3ccc(N(C)C)cc3C(=O)N([C@@H](C)CO)C[C@@H]2C)cc1 | -12 | 61 | 0 | x | x | x | x
C[C@H](CO)N1C[C@H](C)[C@H](CN(C)S(=O)(=O)c2ccccc2)Oc2ncc(C#Cc3ccccc3F)cc2C1=O | -46 | 113* | -6 | 104* | 50 | 11 | 55*
O=C(C1CCC1)N1CCCCN2[C@H](CO)[C@@H](c3ccc(-c4cccc(F)c4)cc3)[C@H]2C1 | -1 | 37 | -18 | x | x | x | x
C[C@H]1CN([C@@H](C)CO)S(=O)(=O)c2ccc(/C=C/c3ccccc3)cc2O[C@@H]1CN(C)Cc1cccnc1 | -75 | 102 | 2 | x | x | x | x
Cc1noc(C)c1NC(=O)N(C)C[C@@H]1Oc2c(NS(C)(=O)=O)cccc2C(=O)N([C@@H](C)CO)C[C@H]1C | -13 | 52 | 1 | x | x | x | x
COCC#Cc1ccc([C@@H]2[C@H](CO)N3CCCCN(S(=O)(=O)c4cccc(OC)c4)C[C@@H]23)cc1 | -45 | 107* | -4 | 103* | 38 | 32 | 45*
CCCNC(=O)N(C)C[C@H]1Oc2ncc(C#Cc3ccccc3F)cc2C(=O)N([C@H](C)CO)C[C@H]1C | -13 | 66 | 6 | x | x | x | x
C[C@@H]1CN([C@@H](C)CO)C(=O)c2cc(C#Cc3ccccc3F)cnc2O[C@H]1CN(C)S(=O)(=O)c1ccccc1F | -32 | 108* | 2 | 115* | 105* | 19 | 68*
SMILES | Pf Dd2 growth | T cruzi growth-1 | C diff HTS | T cruzi growth-2 | T cruzi growth-3 | NIH3T3 tox | 3T3 cytotox 2
C[C@@H]1CN([C@@H](C)CO)S(=O)(=O)c2ccc(C#Cc3ccc(F)cc3)cc2O[C@@H]1CN(C)C(=O)NC1CCCC1 | -45 | 115* | -4 | 101* | 87 | -19 | 74*
COc1ccc2c3c([nH]c2c1)[C@H](CO)N(Cc1cc(F)ccc1F)CC31CN(C(=O)CN(C)C)C1 | u | x | -3 | x | x | x | x
Cc1noc(C)c1S(=O)(=O)N(C)C[C@H]1Oc2ccc(NC(=O)Nc3ccc4c(c3)OCO4)cc2CC(=O)N([C@H](C)CO)C[C@@H]1C | -11 | 19 | -8 | x | x | x | x
C[C@H](CO)N1C[C@H](C)[C@@H](CN(C)Cc2ccc(Oc3ccccc3)cc2)Oc2c(NC(=O)c3ccc(-c4nccs4)cc3)cccc2C1=O | -64 | u | x | 100* | 112* | -8 | -11
Cn1cnc(S(=O)(=O)N2CCCCN3[C@H](C2)[C@H](c2ccc(C#CC4CCCC4)cc2)[C@@H]3CO)c1 | -17 | 32 | -5 | x | x | x | x
COc1ccc2c3c(n(C)c2c1)[C@H](CO)N(C(=O)C1CCCC1)CC31CCN(C(=O)Nc2cccc(F)c2)CC1 | -56 | x | 5 | x | x | x | x
C[C@H](CO)N1C[C@H](C)[C@H](CN(C)Cc2ccc(C(F)(F)F)cc2)Oc2c(NC(=O)c3ccc(-c4nccs4)cc3)cccc2C1=O | -70 | u | x | 108* | 87 | 12 | -10
N#C[C@@H]1[C@@H](c2ccc(C#Cc3cccc(F)c3)cc2)[C@H](CO)N1C(=O)C1CCCC1 | -32 | 97* | 4 | 100* | 101* | 16 | 79*
COc1ccc(S(=O)(=O)Nc2ccc3c(c2)C(=O)N([C@@H](C)CO)C[C@H](C)[C@H](CN(C)C(=O)Nc2ccc(C(F)(F)F)cc2)OCCCC[C@H](C)O3)cc1 | -56 | 71 | 11 | x | x | x | x
CCCN1CCC2(CC1)CN(Cc1ccccc1OC)[C@H](CO)c1c2c2ccc(OC)cc2n1C | -92* | x | 9 | x | x | x | x
C[C@@H]1CN([C@H](C)CO)S(=O)(=O)c2ccc(-c3cncnc3)cc2O[C@H]1CN(C)Cc1cncnc1 | 35 | 29 | -2 | x | x | x | x
